# Measurements: ChEMBL document CHEMBL3988442, “University of Dundee, Small-Polar-MMV Screening Library” (2021)
# In all, about 48,000 compounds went through this assay and about 13,000 (27%) showed an effect of 50% or more. The list shows a part of the results.
# System: Wolbachia pipientis
# Assay: Anti-Wolbachia Cell-Based Screen
# Format: functional
# Set-up: scale not given: in the data most compounds retested in dose-response had high values
# Settings: 5 µM
row,SMILES,Percent Effect [%]
1,c1csc(-c2nc(CNC3CCc4ncnn4C3)cs2)c1 (stereo unspecified),-10.85
2,COc1ccc(Cl)cc1C(=O)N1C[C@H](C(C)C)[C@@H](N)C1,105.5
3,CN(C)CC1CN(CCOc2cccc(C#N)c2)CCO1 (stereo unspecified),0.1863
4,COc1ccc(CN2CC[C@@H](O)[C@@H]2Cc2ccccc2)cc1.O=C(O)C(F)(F)F,17.99
5,CCS(=O)(=O)c1ccc2oc([C@H]3CCN(Cc4ccccn4)C3)nc2c1,-4.332
6,CN(C)CC1COCCN1C(=O)C1(c2cccs2)CCCC1.O=CO (stereo unspecified),-9.313
7,CN1CCC(c2cnc(NCc3nccn3C)cn2)CC1,131.5
8,NS(=O)(=O)c1cnn(-c2ccc(NC(=O)C3CCCCC3)cn2)c1,-15.76
9,Cc1cc(C)n(CC(=O)N2Cc3cnc(C(C)(C)C)nc3C2)n1,-6.513
10,COc1ccc(OC)c2c(C)cc(N(CCO)CCO)nc12,-7.73
11,CC(NC(=O)c1cccnc1N(C)C)c1ccccc1Cl (stereo unspecified),5.567
12,CCC(C)[C@H](NC(=O)c1cc(Br)ccc1-n1cnnn1)C(=O)OC (stereo partly specified),6.622
13,Cc1ccc(N2CCN(CC3CC3)C3(CCN(C(C)C)CC3)C2=O)cn1.O=C(O)C(F)(F)F,-1.753
14,CCOC(=O)NC(CNC(=O)c1cccnc1SC)CC(C)C (stereo unspecified),-1.757
15,O=c1ccc(-n2ccnc2)nn1CCNS(=O)(=O)c1ccc(Cl)s1,9.208
16,Cc1noc([C@]23COC[C@H]2CN(C(=O)Cc2ccsc2)C3)n1,110.7
17,COc1ccccc1N1CCC(CNCc2c(C)nn(C)c2OC)C1 (stereo unspecified),-29.19
18,CC(SCC(=O)NC(N)=O)c1ccc(Cl)cc1 (stereo unspecified),8.768
19,CC(OCC1CC1)C(=O)N1CCCN(c2cccnn2)CC1 (stereo unspecified),-4.711
20,Cc1cnn(CC2CCN(CC(O)c3ccc(F)cc3)CC2)c1 (stereo unspecified),-5.813
21,O=C1CCc2cc(S(=O)(=O)NC(=O)c3ccc4c(c3)COC4)ccc2N1,-36.98
22,CCN(CC)C(=O)[C@@H]1C[C@@H](NC(=O)c2cccc(N(C)C)c2)CN1C,-6.856
23,O=C(NC1CCN(c2nccs2)CC1)c1cccs1,-6.975
24,CCc1nnc2n1CCN(C(=O)COCCc1ccccc1)C2,-3.602

row,SMILES,Percent Effect [%]
1,Cc1nccc(N2C[C@@H](CN3CCCC3)[C@@H](CO)C2)n1,109.4
2,CCN1CC(=O)c2sc(NC(C)C)nc2C1,96.98
3,CC(C)CN1CC(C(=O)N(C)CCc2cn[nH]c2)CC1=O (stereo unspecified),-9.129
4,CCN(CC)S(=O)(=O)N1CCCN(CC2CCCO2)CC1 (stereo unspecified),96.25
5,CN1C[C@@H]2CC[C@H](C1)N(Cc1ccccc1OCCN1CCOCC1)C2,-8.693
6,CN(Cc1ccc(C2CC(=O)Nc3n[nH]cc32)o1)S(C)(=O)=O (stereo unspecified),5.804
7,O=C(NCc1sc2ccccc2c1Cl)c1cc2n(n1)CCNC2,92.76
8,CCOc1ccc(NC(=O)c2scnc2CC)cc1CO,-2.962
9,CC(=O)N1CCC2(CCN(C(=O)c3ccc(Cl)c(C(F)(F)F)c3)CC2)C1,-5.245
10,COc1c(C2CCCN2C(=O)c2cnc[nH]2)c(C)nn1C (stereo unspecified),99.16
11,CNC(=O)[C@@H]1CN(C(=O)C(C)C)C[C@H]1c1ccnc(N2CCCC2)n1.Cl,109.4
12,Cc1ncsc1CN1CC[C@H]2OCC[C@@]2(C(=O)NCC2CC2)C1,4.364
13,Cl.c1cnc2[nH]c(C3CCCNC3)c(CN3CCCOCC3)c2c1 (stereo unspecified),94
14,COCCN1C(=O)CCC12CCCN(C(=O)CC1CC1)CC2 (stereo unspecified),103.4
15,CN(C)C(=O)Cn1cc(C#N)c(=O)c2cc(Br)ccc21,-22.43
16,CCc1ccc(CN2C[C@@H](c3nc(C)no3)C[C@H]3OCC[C@H]32)o1.O=C(O)C(F)(F)F,3.351
17,CC(=O)N1CCC2(CC1)CN(C(=O)c1cccnc1)c1ccc(F)cc12.O=C(O)C(F)(F)F,91.49
18,CCOc1cncc(N(C)CC(=O)NC)n1,3.632
19,Cc1cc(NC(=O)NCCc2cccs2)n(C)n1,-8.078
20,CCCn1cnnc1CNCc1c[nH]nc1-c1ccc(F)cc1,-2.592
21,CO[C@@H]1CCN(Cc2cnn(C)c2)[C@@H]2CN(Cc3ccco3)C[C@@H]21.O=C(O)C(F)(F)F.O=C(O)C(F)(F)F,6.003
22,O=C(CCC1CCCN(S(=O)(=O)C2CC2)C1)Nc1ccc(Cl)cc1 (stereo unspecified),0.5143
23,CC(C)C(=O)NCc1ccc(N(C)C)cc1,131.8
24,Fc1cccc(CNc2cncc(-n3cccn3)n2)c1,9.755

row,SMILES,Percent Effect [%]
1,COc1ccc(OC)c(C(O)CN2CC(n3cccn3)C2)c1 (stereo unspecified),-4.387
2,CCC(C)CN1CCC(n2cc(C3CCCCC3)nn2)CC1 (stereo unspecified),-12.86
3,Cc1nc(CN2CCC(CNC(=O)C3CCOC3)CC2)oc1C (stereo unspecified),-1.518
4,COc1ncc(CN2CCCC2c2[nH]ncc2C(=O)N(C)C)cn1 (stereo unspecified),107.3
5,COCCN1CCc2ncnc(NC(C)C)c2CC1.O=C(O)C(F)(F)F,87.2
6,COc1ccnc(N2CCC(OCCN3CCCCC3)C2)n1 (stereo unspecified),-2.392
7,CCOc1ccc(Cl)c(C(=O)NC(C)C(N)=O)n1 (stereo unspecified),-12.05
8,CN(C(=O)c1ccc(Cl)cn1)c1ccccc1S(C)(=O)=O,-14.63
9,c1ccc(-c2nc(CNC3CCCN(c4cccnn4)C3)no2)cc1 (stereo unspecified),-14.96
10,Cl.O=C(NC[C@@]1(COc2cnccn2)C[C@@H](O)[C@@H](O)C1)C1CC1,-0.6559
11,CC(=O)N1[C@H](Cn2cncn2)C[C@@H]2CN(Cc3cccnc3)CC[C@@H]21.O=C(O)C(F)(F)F.O=C(O)C(F)(F)F,-6.622
12,CSC(C)(C)CNC(=O)NCC[S+]([O-])c1ccccc1F (stereo unspecified),3.709
13,COCC1COCCC12CCN(C(=O)CCOc1ccccc1)CC2 (stereo unspecified),9.795
14,CN1C[C@@H]2CN(C(=O)C3CC=CC3)C[C@@H]2C1=O,-1.664
15,CC(C)Cc1noc(CN(C)c2ncccn2)n1,119.3
16,O=C(c1ccc[nH]1)N1CCc2ncc(Cn3cccn3)n2CC1,112.6
17,CC(C)C(C)(C#N)NC(=O)Cn1cc(-c2ccccc2)cn1 (stereo unspecified),-4.052
18,CCOCC1CN(C(=O)c2cccs2)Cc2nn(C)cc21 (stereo unspecified),-4.192
19,Cc1c(Cl)cccc1NC(=O)CN(Cc1cccnc1)C(C)C,-4.468
20,Cc1ccc2c(c1)OCCCC2NCc1nnc2n1CCCCC2 (stereo unspecified),-3.349
21,Cc1cc(C(=O)N2CCCN(Cc3nccn3C)CC2)no1,89.63
22,Cn1c(=O)c2cc(C(=O)NCc3ccccn3)ccc2n(C)c1=O,80.97
23,CCc1cnc(CN2CCCC2c2noc(C3CC3)n2)o1 (stereo unspecified),2.963
